Among the data in the supplement of paper PMC6555819 are PBM binding z-score values, retold here.

The experiment concerns VDR:RXRa (NR concentration 270 nM, RXRa partner concentration 90 nM). The experiment in a line: PBM binding z-score (relative to random genomic background probes); higher = stronger binding; sequences stand for … in GC…GCGATTGACAGCGTAGAATGAAGG
The method, then: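 Protein-binding microarray (Agilent 4x180K custom design, double-stranded 60-nt probes: 5' GC cap, 34-nt variable region, 24-nt constant primer region; full probe sequence given). Purified or IVT nuclear receptor:RXRα heterodimers (3:1 NR:RXRα, mostly 270:90 nM) or homodimers were incubated for 1 h in PBS with 2% milk and no ligand, then detected with Alexa488 antibodies. Fluorescence from o1-orientation probes (~5 replicates averaged) was converted to z-scores against 500 random hg19 background probes. Variable regions are seed direct-repeat (DR0–DR5) sites, all their single-nucleotide variants and half-site ablations.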
On to GCAGACAGGTGAAACGCAGGTAACTTAGGGTGGC, for which the PBM binding z-score was -0.477. ACTACAGGGTCACTAGGCCAGAGTAGGTACGAAT displayed a PBM binding z-score of 3.76. The sequence ATCTCTAGGTAAACTTCAGTGAAAGATCGATAGA showed a PBM binding z-score of 0.36. Consider CCGCGTAGGTTATGGGGCATTCAGGCAACGGTGA, for which the PBM binding z-score was -0.207. TCTACCAGGCCAGAGGGTCACTCAAGAGGTACGG came in with a PBM binding z-score of 2.1.

With TAGCCTAGGGCAGATCGGGCCAGTATACGCTATA, the PBM binding z-score was -0.562. In the case of GCTAGCTGGTCAGTAAAAGGTCACACACCGGTCG, the PBM binding z-score amounted to 3.52. As for CGTCGAAGGTCAGCAGGTCAGTGAAAGCGACGTG, the PBM binding z-score was 3.61. On to CGTCCAAGGTCAAGGTCAGGGAAAGAGACTCGAA, for which the PBM binding z-score stood at 4.97. The sequence TCGTGTAGATCAAGCAGGTTAAGAAAGCCTGAGT yielded a PBM binding z-score of 0.56. As to TCTGCTAGGGCAGTTGGTCAGCTAACGAGCTGCC, the PBM binding z-score is -0.663. Consider ATCTCTAGGTAAGACTCAGTTCATTGAAGAACGC, for which the PBM binding z-score was determined as 2.42. In turn, ACTAGCAGGCCAAGTTTGGGTCACTAAAACAAAG showed a PBM binding z-score of 0.553. On to CCTACTGGGCCAAGGTCATTTATCAGTCAAAGCA, for which the PBM binding z-score was 3.13. With CCTGCTAGGTCAATGGTCAGCCAAAGCAGCTCGC, the PBM binding z-score was determined as 0.672. The same measure for GATACAGGGTCAGCTAGAGACCAGAGTATGGAAA: 2.23; for TGTAAAAGTTCAAAGGTAACGTAAGTATCCACAC: 4.65. As for CGTCCTAGGTCAGAGAGGTCAGTGAATGCCGAGT, the PBM binding z-score was 6.8. The same measure for CCTTACGGGTCACTGGCAGGTTATAGCATTTGGA: 3.81; for ATCTCTAGGTAAAGTTTAGTGAAAGATCGATAGA: 0.28; for ACTATGAGTTGAGACGAGGGCAACCGATAGGTTG: 1.9. In turn, ATATGTAGGTTAGCTGGGGTCATGCAGACTAGGC registered a PBM binding z-score of 5.85.

GCTTACGGGTCAAAGGATATAGCATGAATAGAAT: the PBM binding z-score was 3.16. The sequence ACTCAAAGTTCATCTAGGTAACGTAAGATATGCT showed a PBM binding z-score of 4.98. Consider AGTCAAAGTTCAGCTAGGTAACGTAAGATATGCT, for which the PBM binding z-score stood at 3.03. Take GATACAGGGTCCAGGCCAGAGTACGCGTATTGAT: the PBM binding z-score is -0.0532. The sequence ATCTCTAGGTAACAAGATCAGTGAAAGAGAGGAC had a PBM binding z-score of 0.388. For CCTCGGAGGACAGAAGGTCAGAGCGGTCCGCTTT the value was 1.83.

TTACCAAGGTGAGCTGAGGTCGTTCATCCAACTC had a PBM binding z-score of 4.32. For GCTCGGAGGACAGGGTCAGAGCTTTGTCCGTAGA the value was 1.08; for CCGAGTAGGTTATGGGGCATTCTGGCAACGGTGA, -0.0151; for TTTTGTAGATCAGCAGGTTAAGAAAGCTGGCCAA, 0.0929.

Consider ATATGTAGGTTAAGGGTCCTTCAGGTTGGTTCGC, for which the PBM binding z-score came out at 1.67. For CGTCCAAGGTCAGGAGGTCAGTGAAAGCGACGTG the value was 4.66; for GCTAGCAGGCCATTTGGGTCACCCAATGACGGGC, 1.07; for TATGCTAGGTCAGTTGGTCAGCTAACGAGCTGCC, 0.137. For AGTCAAAGTTCATCTAGGTAAAGTAAGATATGCT the value was 4.84; for TCGAGTAGGTTAGTCGGGGAATTCAGCCAACATA, -0.318; for CGTCCAAGGTCGGAGAGGTCAGTGAATGCCGAGT, 6.04. ACTTACCGGTCAACGAGGTTATAGCACGCGTATA showed a PBM binding z-score of 6.19.
